For eight compounds, Percent Effect results are on record in ChEMBL document CHEMBL3988442, “University of Dundee, Small-Polar-MMV Screening Library” (2021).

For some of these results: Entries with a potency or affinity are not part of this list.

Common to all, as to design: scale not given: direction of the effect not stated beside the values
Test [1] has as its target Protein translocase subunit SecA (Escherichia coli (strain K12)) (UniProt P10408). Put plainly: Assay to Identify E. coli SecA ATPase Inhibitors. It counts as functional. Conditions: 30 µM.
Test [2] addresses T1, Ubiquitin-activating enzyme e1, putative (Leishmania donovani (strain BPK282A1)) (UniProt E9BSI1).
T1 sequence (whole entry): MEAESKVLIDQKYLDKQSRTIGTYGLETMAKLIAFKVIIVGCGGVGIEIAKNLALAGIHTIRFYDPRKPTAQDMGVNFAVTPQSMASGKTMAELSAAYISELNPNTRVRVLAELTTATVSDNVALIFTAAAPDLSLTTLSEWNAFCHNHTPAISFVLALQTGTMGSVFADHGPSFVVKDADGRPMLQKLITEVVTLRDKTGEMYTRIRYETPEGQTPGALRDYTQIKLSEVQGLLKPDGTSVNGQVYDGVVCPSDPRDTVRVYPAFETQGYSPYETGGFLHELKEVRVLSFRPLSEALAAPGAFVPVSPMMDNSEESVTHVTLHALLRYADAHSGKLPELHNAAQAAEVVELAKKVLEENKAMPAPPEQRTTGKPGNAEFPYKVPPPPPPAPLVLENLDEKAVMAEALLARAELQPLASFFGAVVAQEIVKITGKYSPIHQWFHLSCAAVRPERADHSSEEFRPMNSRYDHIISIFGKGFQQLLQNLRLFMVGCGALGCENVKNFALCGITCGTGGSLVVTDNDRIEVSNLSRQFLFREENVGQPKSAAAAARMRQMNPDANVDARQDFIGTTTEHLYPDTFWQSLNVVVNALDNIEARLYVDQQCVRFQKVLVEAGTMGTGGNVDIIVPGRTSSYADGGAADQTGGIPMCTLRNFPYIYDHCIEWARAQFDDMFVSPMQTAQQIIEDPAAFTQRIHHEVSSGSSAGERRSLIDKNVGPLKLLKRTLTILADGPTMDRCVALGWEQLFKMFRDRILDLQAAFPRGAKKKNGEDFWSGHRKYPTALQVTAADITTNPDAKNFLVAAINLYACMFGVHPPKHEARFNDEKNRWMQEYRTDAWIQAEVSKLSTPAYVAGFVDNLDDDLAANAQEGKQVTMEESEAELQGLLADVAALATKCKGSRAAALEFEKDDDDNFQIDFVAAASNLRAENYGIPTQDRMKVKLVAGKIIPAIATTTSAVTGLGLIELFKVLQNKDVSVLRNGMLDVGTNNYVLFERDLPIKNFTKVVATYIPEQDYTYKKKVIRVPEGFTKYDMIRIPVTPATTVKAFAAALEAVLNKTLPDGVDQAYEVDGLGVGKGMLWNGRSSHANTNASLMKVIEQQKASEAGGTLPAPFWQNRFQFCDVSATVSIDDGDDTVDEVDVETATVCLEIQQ
Kind of test: Leishmania donovani Ubiquitin Activating Enzyme (LdE1). It counts as functional. The conditions noted are these: 30 µM.

Test [3] deals with AMP-activated protein kinase, AMPK (Homo sapiens) (UniProt P54646+O43741+P54619+Q9UGJ0+Q9Y478+Q13131+Q9UGI9). Kind of test: AMP-dependent Kinase enzyme assay. An in vitro enzyme assay that detects ADP turnover that is directly proportional to AMPK activity. This uses naive AMPK that is activated during the assay with MK-8722. It counts as functional. The conditions noted are these: 30 µM.

The target of test [4] is Sialic acid-binding Ig-like lectin 9 (Homo sapiens) (UniProt Q9Y336). Put plainly: Hs-Siglec9 ALPHAscreen SOP 20170721. The conditions noted are these: 10 µM.
Sialic acid-binding Ig-like lectin 9 (Homo sapiens), sequence (Q9Y336 whole entry): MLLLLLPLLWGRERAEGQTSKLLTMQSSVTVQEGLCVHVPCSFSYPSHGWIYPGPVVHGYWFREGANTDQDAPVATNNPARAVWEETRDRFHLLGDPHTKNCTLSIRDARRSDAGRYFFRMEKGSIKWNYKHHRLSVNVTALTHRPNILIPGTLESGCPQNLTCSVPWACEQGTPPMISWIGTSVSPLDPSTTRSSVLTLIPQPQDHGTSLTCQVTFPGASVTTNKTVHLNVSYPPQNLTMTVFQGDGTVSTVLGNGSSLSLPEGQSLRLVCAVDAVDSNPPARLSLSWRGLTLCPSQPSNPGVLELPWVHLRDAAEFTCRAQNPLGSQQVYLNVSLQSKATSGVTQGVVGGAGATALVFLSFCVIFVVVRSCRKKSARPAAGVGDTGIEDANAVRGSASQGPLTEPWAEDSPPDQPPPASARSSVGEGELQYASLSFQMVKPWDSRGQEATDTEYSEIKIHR
The next test relates to Trypanosoma cruzi. Kind of test: Trypanosoma cruzi phosphomannomutase and mannose-1-phosphate guanylyltransferase assay. Format: functional. The conditions noted are these: 10 µM.
For test [5], the target named is T2, Arginase-2, mitochondrial (Homo sapiens) (UniProt P78540).
T2 sequence (whole entry): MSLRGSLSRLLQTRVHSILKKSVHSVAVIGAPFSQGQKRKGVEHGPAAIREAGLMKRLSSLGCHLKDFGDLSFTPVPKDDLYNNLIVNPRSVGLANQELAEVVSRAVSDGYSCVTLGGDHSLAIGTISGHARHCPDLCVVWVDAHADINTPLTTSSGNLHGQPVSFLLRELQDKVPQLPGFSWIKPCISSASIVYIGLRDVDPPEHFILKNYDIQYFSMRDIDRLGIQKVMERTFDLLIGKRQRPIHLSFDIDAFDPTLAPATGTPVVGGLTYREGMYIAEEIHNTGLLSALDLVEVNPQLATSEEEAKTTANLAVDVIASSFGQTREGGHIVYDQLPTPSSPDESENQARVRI
Put plainly: in vitro enzyme assay to detect the production of urea directly proportional to the activity of Arginase II. Also: in the data most compounds retested in dose-response had high values. It counts as functional. The conditions noted are these: 33.3 µM.

Test [6] deals with T3, Proteasome subunit beta (Trypanosoma cruzi) (UniProt O96673).
T3 sequence (whole entry): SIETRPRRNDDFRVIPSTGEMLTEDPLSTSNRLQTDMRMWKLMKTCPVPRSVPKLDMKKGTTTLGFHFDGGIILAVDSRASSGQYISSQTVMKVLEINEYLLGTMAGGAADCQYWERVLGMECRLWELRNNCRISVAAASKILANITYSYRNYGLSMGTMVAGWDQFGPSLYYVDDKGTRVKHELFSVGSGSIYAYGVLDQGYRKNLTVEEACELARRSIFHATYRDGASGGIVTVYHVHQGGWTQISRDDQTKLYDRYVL
Kind of test: Trypanosoma cruzi proteasome chymotrypsin-like activity (TcProtChymo) assay. Also: in the data most compounds retested in dose-response had high values. It counts as functional. Conditions: 9.37 µM.

A further test is filed under the species Homo sapiens. Put plainly: To identify inhibition of the IFN signalling (Jak-Stat) pathway via expression of an eGFP reporter gene under the control of an IFN-stimulated response element (ISRE) containing MxA promoter. Conditions: 30 µM. It counts as functional. (In general: Reporter assays use an easily measured gene product as a stand-in for the process of interest.)

The target in test [7] is T4, Tyrosyl-tRNA synthetase, putative (Trypanosoma cruzi (strain CL Brener)) (UniProt Q4DSP6).
T4 sequence (whole entry): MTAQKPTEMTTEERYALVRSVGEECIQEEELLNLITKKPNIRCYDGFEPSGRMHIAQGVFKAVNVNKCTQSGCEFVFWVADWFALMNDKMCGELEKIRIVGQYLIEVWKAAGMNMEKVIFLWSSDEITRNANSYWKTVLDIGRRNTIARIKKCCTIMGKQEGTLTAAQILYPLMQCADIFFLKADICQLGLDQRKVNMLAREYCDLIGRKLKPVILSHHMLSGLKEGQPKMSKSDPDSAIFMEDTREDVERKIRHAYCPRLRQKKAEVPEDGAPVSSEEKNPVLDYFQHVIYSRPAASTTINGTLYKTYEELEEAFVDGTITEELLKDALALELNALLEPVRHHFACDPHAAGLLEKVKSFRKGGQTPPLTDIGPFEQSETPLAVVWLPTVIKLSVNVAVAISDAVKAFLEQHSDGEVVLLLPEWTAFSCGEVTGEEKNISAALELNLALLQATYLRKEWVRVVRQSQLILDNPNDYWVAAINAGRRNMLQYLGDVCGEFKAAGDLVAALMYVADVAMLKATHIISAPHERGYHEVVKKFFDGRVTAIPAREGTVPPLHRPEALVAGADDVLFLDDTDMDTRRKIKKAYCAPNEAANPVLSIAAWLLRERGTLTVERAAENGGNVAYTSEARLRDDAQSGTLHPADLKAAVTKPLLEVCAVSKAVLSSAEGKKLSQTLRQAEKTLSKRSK
Kind of test: Trypanosoma cruzi tyrosyl tRNA synthetase (TcYRS) _High Tyrosine SOP. Also: in the data most compounds retested in dose-response had high values. Conditions: 30 µM. Format: functional.

Test [8] addresses T4, Tyrosyl-tRNA synthetase, putative (Trypanosoma cruzi (strain CL Brener)). Kind of test: Trypanosoma cruzi tyrosyl tRNA synthetase (TcYRS) SOP. Format: functional. Conditions: 30 µM.
Test [9] concerns the target Chromo domain-containing protein 1 (Saccharomyces cerevisiae (strain ATCC 204508 / S288c) (Baker's yeast)) (UniProt P32657). Put plainly: ScCHD-1 Enzyme Inhibition Assay. Also: in the data most compounds retested in dose-response had high values. It counts as functional. The conditions noted are these: 30 µM.

Chromo domain-containing protein 1 (Saccharomyces cerevisiae (strain ATCC 204508 / S288c) (Baker's yeast)), sequence (P32657 whole entry, the tested form may be a part): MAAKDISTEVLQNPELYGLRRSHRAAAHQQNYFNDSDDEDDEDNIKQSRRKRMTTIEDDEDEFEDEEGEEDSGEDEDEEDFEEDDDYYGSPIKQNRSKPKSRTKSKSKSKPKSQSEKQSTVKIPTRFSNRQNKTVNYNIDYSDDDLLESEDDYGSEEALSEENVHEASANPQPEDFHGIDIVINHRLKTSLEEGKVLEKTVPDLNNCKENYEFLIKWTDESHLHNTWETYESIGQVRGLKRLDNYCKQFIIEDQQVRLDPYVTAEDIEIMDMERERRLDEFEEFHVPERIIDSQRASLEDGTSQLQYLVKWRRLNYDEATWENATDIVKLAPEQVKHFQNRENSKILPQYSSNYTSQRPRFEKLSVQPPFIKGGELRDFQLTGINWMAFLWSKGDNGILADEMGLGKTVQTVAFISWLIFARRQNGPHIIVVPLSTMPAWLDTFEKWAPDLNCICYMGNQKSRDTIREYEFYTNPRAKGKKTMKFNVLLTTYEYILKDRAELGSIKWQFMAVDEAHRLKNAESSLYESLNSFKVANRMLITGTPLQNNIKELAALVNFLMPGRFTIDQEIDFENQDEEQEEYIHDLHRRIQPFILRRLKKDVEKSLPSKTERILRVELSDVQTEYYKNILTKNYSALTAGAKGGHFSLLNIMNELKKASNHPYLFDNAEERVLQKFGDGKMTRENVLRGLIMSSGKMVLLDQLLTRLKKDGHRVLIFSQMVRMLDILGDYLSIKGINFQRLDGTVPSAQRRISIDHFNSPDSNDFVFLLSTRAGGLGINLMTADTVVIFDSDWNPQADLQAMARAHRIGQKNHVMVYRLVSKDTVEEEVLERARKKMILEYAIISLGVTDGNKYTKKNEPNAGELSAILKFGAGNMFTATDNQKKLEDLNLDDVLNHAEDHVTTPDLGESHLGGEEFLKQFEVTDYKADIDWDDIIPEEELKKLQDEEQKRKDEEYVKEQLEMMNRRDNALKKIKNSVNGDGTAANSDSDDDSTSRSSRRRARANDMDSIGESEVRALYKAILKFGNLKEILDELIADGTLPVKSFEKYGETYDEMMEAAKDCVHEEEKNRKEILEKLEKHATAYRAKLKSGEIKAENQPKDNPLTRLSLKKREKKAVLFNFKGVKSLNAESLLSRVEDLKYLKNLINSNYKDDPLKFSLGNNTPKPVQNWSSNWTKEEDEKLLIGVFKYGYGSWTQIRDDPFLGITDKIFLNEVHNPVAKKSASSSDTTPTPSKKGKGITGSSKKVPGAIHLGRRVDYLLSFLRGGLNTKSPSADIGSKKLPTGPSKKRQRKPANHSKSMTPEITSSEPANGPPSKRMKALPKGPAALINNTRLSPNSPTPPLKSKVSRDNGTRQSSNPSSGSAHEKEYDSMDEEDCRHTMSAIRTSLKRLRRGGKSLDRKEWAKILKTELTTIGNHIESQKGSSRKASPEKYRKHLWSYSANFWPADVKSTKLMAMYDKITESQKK
Protein translocase subunit SecA (Escherichia coli (strain K12)), sequence (P10408 whole entry): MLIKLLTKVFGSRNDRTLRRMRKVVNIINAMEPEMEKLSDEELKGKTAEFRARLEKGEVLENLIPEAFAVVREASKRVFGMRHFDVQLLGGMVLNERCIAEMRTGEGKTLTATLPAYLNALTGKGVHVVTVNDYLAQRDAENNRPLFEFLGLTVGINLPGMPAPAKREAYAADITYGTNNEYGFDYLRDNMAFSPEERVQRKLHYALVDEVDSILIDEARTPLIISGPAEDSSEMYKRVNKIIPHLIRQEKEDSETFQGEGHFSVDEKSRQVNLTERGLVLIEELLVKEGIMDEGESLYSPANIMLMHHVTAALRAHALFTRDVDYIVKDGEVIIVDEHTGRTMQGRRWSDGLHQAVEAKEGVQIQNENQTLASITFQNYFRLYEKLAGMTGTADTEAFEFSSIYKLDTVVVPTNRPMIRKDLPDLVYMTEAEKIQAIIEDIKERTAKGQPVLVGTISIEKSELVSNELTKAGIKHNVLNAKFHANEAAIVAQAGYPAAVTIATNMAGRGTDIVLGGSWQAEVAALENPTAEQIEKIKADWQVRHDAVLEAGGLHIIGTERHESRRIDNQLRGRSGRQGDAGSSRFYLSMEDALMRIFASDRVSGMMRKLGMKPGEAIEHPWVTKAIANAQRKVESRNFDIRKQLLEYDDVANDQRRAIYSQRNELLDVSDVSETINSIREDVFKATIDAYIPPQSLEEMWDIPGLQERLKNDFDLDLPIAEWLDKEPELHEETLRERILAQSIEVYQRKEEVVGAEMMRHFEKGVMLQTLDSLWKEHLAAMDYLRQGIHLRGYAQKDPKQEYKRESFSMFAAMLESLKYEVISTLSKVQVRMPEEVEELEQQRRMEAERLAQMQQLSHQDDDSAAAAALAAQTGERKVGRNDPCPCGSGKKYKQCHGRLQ

`CC(C)N1CCC(CNCc2c[nH]nc2C(C)(C)C)C1` (stereo not drawn): the Percent Effect was -2.43% in test [1]; 29.7% in test [2]; -3.65% in test [3]; -3.23% in [4]; 5.19% in the test on Trypanosoma cruzi; -14.4% in test [5]. The Percent Effect in [6] was 17.1%; in the test filed under Homo sapiens, 22%; in [7], 9.36%; in test [8], 23.5%; in [9] it was -10.6%.
`CN1CC2(CCN(Cc3ccoc3)CC2)COc2ccccc2S1(=O)=O`: the Percent Effect was -0.535% in test [1]; 2.7% in test [2]; -0.665% in [3]; 1.6% in [4]; -3.23% in the test with Trypanosoma cruzi; 5.21% in test [5]. Further, the Percent Effect in test [6] was 14.8%; in the test listed under Homo sapiens, 4.83%; in test [7] it was 7.53%; in test [8], 13.6%; in test [9] it was -2.59%.
As for `CN(C)c1cncc(C2CCN(C(=O)CO)CC2)n1`, the Percent Effect was -3.4% in test [1]; 6.76% in test [2]; 7.38% in test [3]; 5.95% in test [4]; 0.198% with Trypanosoma cruzi; 2.55% in [5]. Besides, the Percent Effect is 10.8% in [6]; 22% in the test listed under Homo sapiens; 4.3% in test [7]; 9.09% in test [8]; -10.6% in test [9].
Turning to `O=C(CCc1ccccc1)NCC1CCN(Cc2ccsc2)CC1`, the Percent Effect in [1] is -2.4%; in [2] it was 13%; in test [3], 4.5%; in test [4], -9.22%; in the test on Trypanosoma cruzi, -5.62%; in test [5], 7.1%. The Percent Effect in [6] was 15.3%; in the test listed under Homo sapiens, 20.5%; in [7] it was 2.12%; in test [8], 8.97%; in test [9], -8.15%.
Turning to `O=C(NCCNc1ncccn1)N1CCCC(C(F)(F)F)C1` (stereo not drawn), the Percent Effect in test [1] was -2.28%; in test [2], 10.8%; in [3], 3.11%; in [4] it was -0.403%; with Trypanosoma cruzi it was -2.12%; in test [5], -1.43%. Moreover, the Percent Effect in test [6] was 7.59%; in the test filed under Homo sapiens, 6.58%; in test [7] it was 4.76%; in [8], 19.5%; in test [9], -5.39%.
As for `Cc1ncsc1C(=O)NCCOc1ncc(Cl)cc1Cl`, the Percent Effect was -6.27% in test [1]; 5.41% in test [2]; 1.84% in [3]; 0.223% in test [4]; 0.977% in the test on Trypanosoma cruzi; 4.17% in test [5]. In addition, the Percent Effect in test [6] was 11.1%; in the test listed under Homo sapiens it was 25.4%; in test [7] it was 10.9%; in test [8], 11%; in test [9], -5.96%.
Regarding `CCC(=O)N1CCC(c2nc3ccc(NC(C)C)cn3n2)CC1`, the Percent Effect was -5.82% in [1]; -5.41% in test [2]; -88.4% in [3]; 0.275% in [4]; -1.56% in the test on Trypanosoma cruzi; -0.833% in test [5]. In addition, the Percent Effect in [6] is 1.44%; in the test listed under Homo sapiens, -2.11%; in [7] it was 1.98%; in test [8] it was 1.22%; in [9] it was -4.18%.
Turning to `CC(C)CS(=O)(=O)CC(=O)N(C)Cc1ccc(OC(F)F)cc1`, the Percent Effect is -4.46% in test [1]; 2.7% in [2]; 4.52% in [3]; -5.18% in [4]; -1.74% with Trypanosoma cruzi; 0.476% in test [5]. The Percent Effect was 15.2% in test [6]; 12.9% in the test filed under Homo sapiens; -0.529% in [7]; 9.76% in test [8]; -2.02% in test [9].
